High-throughput results as filed in PubChem BioAssay.
BAZ2B inh: qHTS Assay for Inhibitors of BAZ2B | AlphaScreen BAZ2B-H3K14Ac peptide displacement | Potency, µM (titrated, usually from 114 µM), hits mostly inhibitors | 4.4% of 360,000 active; also: nearly all actives have a fitted effect of over 60% in size
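Compounds, titrated to a top concentration of 110 uM, were incubated 30 min at room temperature with preformed BAZ2B/acetyl-K14 H3 peptide complex (50 nM each). Proximity signal was measured by AlphaScreen after 20 min with beads.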
HP1b chromo inh: HTS for Inhibitors of HP1-beta Chromodomain Interactions with Methylated Histone Tails | 0.56% of 390,000 active | Potency, µM (highest dose often 114 µM), hits mostly inhibitors | AlphaScreen HP1-beta / biotin-H3K9me3 peptide binding; also: nearly all actives have a fitted effect of over 70% in size
Target sequence (P83916 whole entry, looked up): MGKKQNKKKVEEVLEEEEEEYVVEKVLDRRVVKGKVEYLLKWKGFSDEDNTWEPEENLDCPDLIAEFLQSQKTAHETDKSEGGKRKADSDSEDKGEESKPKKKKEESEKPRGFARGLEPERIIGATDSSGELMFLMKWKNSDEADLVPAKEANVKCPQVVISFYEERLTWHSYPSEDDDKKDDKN
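HP1-beta protein (50 nM final) preincubated 30 min at room temperature with biotinylated H3(1-18)K9me3 peptide (50 nM) in PBS pH 7.4, 0.01% Tween-20, then compound added for 30 min. AlphaScreen streptavidin donor/nickel chelate acceptor beads (10 ug/mL final), 30 min dark, luminescence read.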
GLS inhibitor: qHTS for Inhibitors of Glutaminase (GLS). GLS enzymatic activity, qHTS titration. Potency, µM (doses to about 45.5 µM), hits mostly inhibitors. AID 624170, 2012. 0.21% of 410,000 active
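hKGA in 45 mM KH2PO4 pH 8.2, 0.02% Tween-20 with pin-transferred compounds; 1 mM L-glutamine (stock) plus glutamate oxidase/HRP/Amplex Red coupling added. Fluorescence read initially and after 30 min at RT.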
G9a inh: qHTS Assay for Inhibitors of Histone Lysine Methyltransferase G9a. Histone-lysine N-methyltransferase EHMT2 (Homo sapiens), Q96KQ7. G9a H3K9 monomethylation, AlphaScreen, 2 h. Potency, µM (top dose mostly 102 µM), actives largely listed as inhibitors. 8.8% of 350,000 active. AID 504332, 2011; also: nearly all actives have a fitted effect of over 75% in size
Target sequence (Q96KQ7 913-1193 limits assumed): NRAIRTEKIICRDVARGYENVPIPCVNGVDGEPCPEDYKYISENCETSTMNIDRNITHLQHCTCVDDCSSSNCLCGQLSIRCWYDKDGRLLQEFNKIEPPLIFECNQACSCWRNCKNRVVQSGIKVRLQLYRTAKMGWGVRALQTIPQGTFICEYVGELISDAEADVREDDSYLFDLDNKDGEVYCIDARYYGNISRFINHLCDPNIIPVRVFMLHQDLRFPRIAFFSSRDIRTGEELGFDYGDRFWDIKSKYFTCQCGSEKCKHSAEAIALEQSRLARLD
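Signal arises when biotinylated H3K9 peptide, once monomethylated, bridges streptavidin donor and antibody-captured acceptor beads. Enzyme at 20 nM was preincubated 15 min with test compounds; peptide 500 nM and SAM 20 uM then reacted for 2 h.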
JMJD2A Tudor: qHTS Assay for Inhibitors of JMJD2A-Tudor Domain; Lysine-specific demethylase 4A (Homo sapiens), O75164; AlphaScreen JMJD2A-Tudor / H3K4me3 peptide binding; Potency, µM (top dose mostly 114 µM), most hits filed as inhibitors; 4.4% of 390,000 active; AID 504339, 2011; also: nearly all actives have a fitted effect of over 50% in size
Hits are given with their value; - = inactive; ? = inconclusive; . = no result shown; [ ] = dose if it differs, or a comment. Shown are actives, neighbours in structure and some others; about 10% of the full set was active somewhere. Calls follow the shape of the dose curve; as a rule, active = well fitted curve in the direction sought with a large enough effect; inconclusive = small, poorly fitted or top-dose-only effect, or another doubt; inactive = no such curve, though single readings can be large; an effect the other way counts as inactive or inconclusive.

SMILES	BAZ2B inh	HP1b chromo inh	GLS inhibitor	G9a inh	JMJD2A Tudor
Cc1ccc(C)c(N2CCN(CCCNC(=O)CCC(=O)N3CCOc4ccc(Cl)cc43)CC2)c1	?	.	.	-	.
C[C@@H]1CN([C@H](C)CO)S(=O)(=O)c2ccc(Br)cc2O[C@@H]1CN(C)C(=O)Nc1ccc(C(F)(F)F)cc1	.	.	-	.	.
CC1=C(C(=O)Nc2ccccc2C)C(c2ccc(C)o2)NC(=S)N1 (stereo not given)	-	-	-	-	-
CCN(CC)CCN(C(=O)c1ccc2c(c1)CCCC2)c1nc2c(C)cccc2s1	?	-	-	35µM	?
O=C1Nc2ccccc2C1C(C[N+](=O)[O-])c1ccccn1 (stereo not given)	?	-	-	35µM	-
CCn1c(=O)c(C(=O)NCCN2CCCCC2)c(O)c2ccccc21	?	-	-	56µM	-
CCOC(=O)c1cnc2ccccc2c1Nc1cccc(OC)c1	-	-	-	-	-
COC(=O)c1sc(N2C(=O)C(O)=C(C(=O)c3ccc(C)o3)C2c2ccc(OC)c(OC)c2)nc1C (stereo not given)	-	-	-	31.6µM	?
c1ccc(CNn2nnc3ccccc32)cc1	.	.	-	.	.
COc1ccc(-c2ccc(-c3nc4ccc(C)cn4c3NC3CCCCC3)cc2OC)cc1	45µM	-	?	-[2.33 µM]	40µM
Cn1nnnc1SCC(=O)c1c(N)n(C)c(=O)n(C)c1=O	-	-	-	-	-
CC(=O)N1CCc2cc(CNC(=O)Cc3ccc(F)cc3)ccc21	-	-	-	-	-
CCOc1ccc(-n2cc(-c3ccc(OC)c(OC)c3)[nH]c2=S)cc1	.	?	-	2.5µM	11µM
O=C(COC(=O)c1ccc2ccccc2n1)Nc1ccccc1Br	.	-	-	.	-
CCc1ccc2c(c1)C(NC(C)=O)C(=O)N2CCN1CCOCC1 (stereo not given)	13µM	-	5µM	28µM	10µM
CC(C)COC(=O)c1cc(-c2ccc(/C=N/n3cnnc3)o2)ccc1Cl	-	-	-	10µM	-
O=C1C2=C(C(c3ccccc3)=NCCN2)C(c2cccc([N+](=O)[O-])c2)N1c1ccccc1 (stereo not given)	-	-	-	-	44.7µM
COc1ccc2nc(/N=C\N(C)C)sc2c1	56.2µM	?	-	?	-
Cc1cc(Br)cc2c(C(=O)NCC3CCCO3)cc(-c3cccs3)nc12 (stereo not given)	-	-	-	.	-
COC(=O)c1cccc(C23CC4(C2)[C@H](CN(Cc2ccc(C(F)(F)F)cc2)[C@@H]4c2ccccc2)C3c2ccccc2)c1 (stereo not given in full)	-	-	-	-[12.7 µM]	-
O=C(CSC1=NNC(c2ccccn2)S1)Nc1ccccc1 (stereo not given)	5.6µM	-	-	?	6.3µM
CCOC(=O)c1sc2nc3c(SCCC#N)cc(C(=O)c4cc(F)ccc4O)cn3c(=O)c2c1C	-	-	-	?	-
COc1ccccc1C(=O)N1CCC(N2CCN(c3ccccc3)CC2)CC1	50µM	?	-	35µM	2.5µM
COCCN(C(=O)c1csnn1)C(C(=O)NC1CCCCC1)c1ccccc1F (stereo not given)	-	-	-	-	-
CC(NC(=O)COc1ccc(-c2nnco2)cc1)c1ccc(Cl)cc1Cl (stereo not given)	-	-	-	45µM	-
SMILES	BAZ2B inh	HP1b chromo inh	GLS inhibitor	G9a inh	JMJD2A Tudor
C=C1CCC[C@]2(C)C[C@H]3OC(=O)C(CNCCN(CC)CC)[C@H]3CC12 (stereo not given in full)	25µM	?	-	-[0.501 µM]	1.8µM
O=[N+]([O-])c1ccc(-c2nc(Nc3cccc(O)c3)c3ccccc3n2)cc1	-	-	-	-	-
O=C(Nc1ccccn1)c1sc2cc([N+](=O)[O-])ccc2c1Cl	?	-	-	1.58µM	56.2µM
Cc1cccc(C(=O)O/N=C(/c2ccccc2)c2ccncc2)c1	-	-	-	-	-
CCOC(=O)C1=C(N)Oc2cc(O)ccc2C1c1cccc([N+](=O)[O-])c1 (stereo not given)	39.8µM	-	-	.	?
O=C(NC1CCCCC1)c1cc(-c2ccco2)on1	-	-	-	-	-
